Screening results deposited in PubChem BioAssay by National Center for Advancing Translational Sciences (NCATS).
Rows were chosen to be rich in hits. Some 3.8% of all compounds tested hit in one or more screens of this group.
A549 viability – kills or reduces viability of A549 cells in Nrf2 counter-screen; A549 ARE-Fluc cells, CellTiter-Fluor viability, 18-24 h; Potency, µM (doses to about 46 µM), without a hit: at the top dose activity change, negative = cytotoxicity, hits mostly inhibitors; hit rate 0.16% among 390,000; AID 504648; also: % is scaled to controls: 0 for no effect and ±100 for the full control effect
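A549 ARE_Fluc cells in 5% FBS OPTI-MEM were exposed to compounds in concentration-response for 18-24 h at 37 deg C. Viability was read by CellTiter-Fluor fluorescence (Ex 405/Em 525) after 30 min, before the luciferase read.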
ATXN viability – viability counter-screen for ATXN expression inhibitors; AID 651635; S2 cells (HEK-293 line with an ATXN2-luciferase reporter) viability, CellTiter-Fluor protease fluorescence, 24 h; hit rate 0.49% among 400,000; Potency, µM (doses to about 56.7 µM), usual class: cytotoxic; also: nearly all actives have a fitted effect of over 40% in size
ATXN2 expr inh – inhibitors of ATXN2 expression; HEK-293 ATXN2-luciferase reporter, luminescence, 24 h; Potency, µM (titrated, usually from 57 µM), for the others: at the highest dose activity change, negative = inhibition, actives largely listed as inhibitors; hit rate 0.72% among 360,000; AID 1745845; also: % is scaled to controls: 0 for no effect and ±100 for the full control effect; nearly all actives have a fitted effect of over 55% in size
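qHTS (up to 57 uM final) was run with 24 h compound exposure of reporter cells at 37 °C. Each well was multiplexed: SteadyGlo luminescence measured ATXN2-luciferase expression after a fluorogenic Gly-Phe-AFC viability readout (25 uM final).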
Nrf2 inh – Nrf2 pathway inhibition | A549 ARE-Fluc reporter, luciferase luminescence, 18-24 h | Potency, µM (highest dose often 46 µM), inactives show at the highest dose activity change, negative = inhibition, actives largely listed as inhibitors | hit rate 2.1% among 360,000 | AID 504444; also: % is scaled to controls: 0 for no effect and ±100 for the full control effect; nearly all actives have a fitted effect of over 60% in size
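Cells were seeded and rested 2 h, then exposed to compounds for 18-24 h. CellTiter-Fluor was read first as a viability measure. BugLite was added 15 min before the final luminescent read of ARE-luciferase activity in A549 cells.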
HepG2 viability – counter-screen for TGF-b inhibitors: cytotoxicity in HepG2 cells. HepG2 CAGA-GFP viability, ATP luminescence, 18 h. Potency, µM (doses to about 46.1 µM), without a hit: top-dose activity change, negative = cytotoxicity, hits mostly cytotoxic. hit rate 0.76% among 410,000
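HepG2 CAGA-GFP cells (1000/well, DMEM with 1% FBS) received compound, then TGF-beta at 500 pg/mL final, and were incubated 18 hours at 37 degrees C. Viability was read by CellTiter-Glo luminescence. Media-only wells were set as complete cell-killing and DMSO as no toxicity.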
TGFb SMAD3 inh – TGF-b pathway inhibition; HepG2 CAGA-GFP TGF-b/SMAD3 reporter, GFP fluorescence, 18 h; TGF-beta stimulated, 500 pg/mL final; Potency, µM (top dose mostly 46.1 µM), for inactives: top-dose activity, negative = inhibition, actives largely listed as inhibitors; hit rate 1.2% among 410,000; also: % is scaled to controls: 0 for no effect and ±100 for the full control effect; nearly all actives have a fitted effect of over 65% in size
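Cell-based qHTS in HEPG2 carrying a CAGA-GFP Smad reporter; compounds added before 500 pg/mL final TGF-beta, 18 h incubation at 37 degrees C, GFP fluorescence quantified per cell by imaging cytometry.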
* marks the source's active call; other numbers are inactive results; i = inactive; ? = inconclusive; · = not tested or not shown; [ ] = remark or other dose. Calls follow the shape of the dose curve; as a rule, active = well fitted curve in the direction sought with a large enough effect; inconclusive = small, poorly fitted or top-dose-only effect, or another doubt; inactive = no such curve, though single readings can be large; an effect the other way counts as inactive or inconclusive. Potency is read from the fitted curve at half-maximal effect.

SMILES	A549 viability	ATXN viability	ATXN2 expr inh	Nrf2 inh	HepG2 viability	TGFb SMAD3 inh
CN(C)S(=O)(=O)c1cccc(NC(=O)Cn2cc(C(F)(F)F)cc(Cl)c2=O)c1	-3%	·	-2%	-6%	17%	2%
COC(=O)CCCn1nc(NC(=O)c2ccco2)cc1C	-1%	i	·	21%	-9%	-11%
CC(=O)NCc1nnc2c3ccccc3c(-c3ccccc3)nn12	-5%	i	-9%	-11%	2%	-4%
Cc1ccc2c(c1)N(C(=O)N1CCC(C(=O)NCc3cccc(Br)c3)CC1)CCO2	0%	·	·	20%	-30%	?
O=C(Nc1ccc(Cl)cc1)c1cc(S(=O)(=O)N2CCOCC2)cs1	?	i	-20%	4.6µM*	0%	1%
O=C1CCc2cc([S+](=O)([O-])Nc3ccc(N[S+](=O)([O-])c4ccc5c(c4)CCC(=O)N5)cc3)ccc2N1	12%	·	·	-17%	·	·
COc1ccc2c(c1)CCc1c(C(=O)Nc3c(C)nn(Cc4ccc(C)cc4)c3C)noc1-2	-18%	i	-1%	15µM*	-2%	?
N#CC(Sc1ccccn1)c1ccc(Cl)cc1 (centres undefined)	0%	·	-4%	13µM*	0%	-6%
Cc1ccccc1-c1cc(C(=O)Nc2sc(C)c(C)c2C(N)=O)c2ccccc2n1	-21%	?	?	·	-44%	?
CCOc1cc(/C=N/Nc2cc(C)nc(-n3nc(C)cc3C)n2)ccc1O	-18%	?	1.3µM*	?	-37%	?
CCN(C(=O)COC(=O)CNC(=O)c1ccc2ccccc2c1)c1c(N)n(Cc2ccccc2)c(=O)[nH]c1=O	9%	i	3%	-4%	1%	?
CC(C)=CCC[C@H](C)CC1Cc2[nH]c(=S)[nH]c(=O)c2C(c2ccc(F)cc2)O1 (some centres undefined)	·	?	-7%	·	14µM*	13µM*
O=C(NCC1COc2ccccc2O1)c1cccc(S(=O)(=O)NCc2ccccc2)c1 (centres undefined)	2%	i	-1%	?	-26%	-12%
CC(C)C(=O)NCC(c1ccc2c(c1)OCO2)N1CCN(c2ccccc2F)CC1 (centres undefined)	6%	i	4%	·	-25%	-1%
CC(Oc1cccc(Cl)c1)C(=O)Nc1nc(-c2ccccn2)cs1 (centres undefined)	?	·	-36%	16µM*	12%	?
COc1ccc(Nc2nccc(-c3ccc(C#N)cc3)n2)cc1	-7%	i	-13%	2%	-22%	0%
CC(C)c1ccc(-n2nnnc2SCC(=O)NC2CC2)cc1	-3%	?	·	-12%	-15%	5%
COc1ccc(OC)c(NC(=O)Cn2cc(C(=O)c3ccco3)c3ccccc32)c1	0%	i	0%	15µM*	-25%	-2%
COc1ccccc1CNc1nc(NCc2ccc(NC(C)=O)cc2)c2sccc2n1	·	i	?	·	-78%	18µM*
COc1ccc(C(=O)/C(C#N)=N/Nc2ccc([N+](=O)[O-])cc2)cc1	?	·	·	2.6µM*	-56%	?
Cc1cc(C)n(-c2ccc(C(=O)Nc3cccc(S(=O)(=O)N(C)C)c3)cc2)n1	-15%	i	-24%	18µM*	1%	?
O=C(CC(=O)c1cc(Cl)ccc1O)c1ccccc1	-16%	i	?	?	11µM*	?
CCC[C@H]1COCCS(=O)(=O)N1Cc1ccc(Br)cc1	·	·	·	·	-40%	?
Cn1nc(CC(=O)NC2CCCCCC2)c2ccccc2c1=O	-4%	i	-5%	18µM*	-8%	?
CC(CCc1ccccc1)NC(=O)CSc1n[nH]c(-c2ccc(F)cc2)n1 (centres undefined)	1%	·	·	·	-20%	11µM*
SMILES	A549 viability	ATXN viability	ATXN2 expr inh	Nrf2 inh	HepG2 viability	TGFb SMAD3 inh
CC(=O)OC1CCC2C3CCC4OC(=O)CCC4C3CCC12C (centres undefined)	?	i	2%	2%	-25%	-3%
CCCCCN1C(C(=O)c2ccccc2)=C(OC(=O)CC)c2ccccc2S1(=O)=O	?	?	-20%	5.8µM*	11µM*	?
Cn1c(NCc2ccco2)nc2c1c(=O)n(Cc1ccc(Cl)cc1Cl)c(=O)n2C	-13%	i	-13%	18µM*	-20%	1%
CCOC(=O)c1ccc(NC(=O)c2ccc(CN3CCc4ccccc4C3)cc2)cc1	?	i	-28%	23µM*	-26%	?
Cc1ccc(S(=O)(=O)N2CCN(C(=O)c3ccc(OCc4c(C)noc4C)cc3)CC2)cc1	-8%	i	-8%	?	-21%	5%
O=C(O)c1ccccc1C(=O)c1cccc2c(Br)cccc12	-13%	i	-5%	-15%	16%	-10%
CCCCNc1c(-c2ccc(OC)c(SC3CCCCC3)c2)nc2ccc(C)cn12	?	10µM*	25µM*	18µM*	13µM*	18µM*
CC(OC(=O)/C=C/c1ccc2ccccc2n1)C(=O)Nc1ccc(S(N)(=O)=O)cc1 (centres undefined)	1%	i	2%	-16%	-19%	-15%
CCOC(=O)N1CCN(C(=O)CSc2nc3ccccc3c(=O)n2-c2ccccc2)CC1	-9%	?	2%	-8%	4%	3.2µM*
O=C(NCCCN1CCOCC1)c1ccc2c(=O)n(Cc3ccc(Cl)cc3)c(=S)[nH]c2c1	2%	i	0%	-16%	-2%	1%
Cc1cc(/C=C/c2ccnc3ccccc23)ccc1N(C)C	·	·	·	·	-44%	-27%
Cc1ccc(C)c(S(=O)(=O)NCc2ccc(C(=O)N3CCN(C)CC3)cc2)c1	-2%	i	5%	9%	-18%	16%
COc1ccc(/C=N/Nc2cc(C)nc3ccc(OC)cc23)c(OC)c1	?	·	?	?	-107%	10µM*
N/C(=N\OC(=O)c1csnn1)c1ccc(C(F)(F)F)cc1	0%	i	4%	3%	7%	18%
Cc1ccccc1NC(=O)CSc1ncc2c(n1)-c1ccccc1N(C)S2(=O)=O	0%	i	-6%	?	-26%	3%
CCOC(=O)c1cc2c(=O)n3ccccc3nc2n(CCCOC)c1=NC(=O)c1cc2ccccc2o1	-13%	i	-3%	-11%[9.27 µM]	3%	0%
CC1(C)CC[C@]2(C(=O)O)CC[C@]3(C)C(=CC[C@@H]4[C@@]5(C)CC[C@H](O)C(C)(C)[C@@H]5CC[C@]43C)[C@@H]2C1	-1%	i	-1%	2%	2%	-15%
S=C1NC[C@H](c2ccccc2)N1CCCCC1CCCCC1	-2%	?	?	-24%	11µM*	18µM*
CC[C@H](C)[C@@H](CN[C@H](CCCCNC)CNC)NCC1CCCC1	-14%	i	10%	11%	1%	-24%
Cc1cc(C)c2c(-n3cccc3)nn(CC#N)c2n1	-3%	i	1%	0%	-27%	-7%
C=CCOC(=O)C1=C(C)OC(N)=C(C#N)C1c1ccccc1F (centres undefined)	5%	i	-1%	·	-17%	-21%
Cc1cc(S(=O)(=O)Nc2ccc(-c3ccc(N4CCCCC4)nn3)cc2)c(C)cc1Cl	?	?	3%	·	-4%	-29%
